Our source for the growth values is PubChem BioAssay (NCI).

Holding throughout (experiment): NCI-60 one-dose screen, 48 h (100 = growth as untreated, 0 = no growth, -100 = all killed)
Assay [1] deals with HT29 colon. Conditions: 10 µM unless noted.
Assay [2] relates to SNB-75 CNS. Conditions: 10 µM unless noted.
For assay [3], the system named is SNB-19 CNS. Conditions: 10 µM unless noted.
Assay [4] deals with U251 CNS. Conditions: 10 µM unless noted.
Assay [5] has as its system PC-3 prostate. Particulars: 10 µM unless noted.
Assay [6] relates to SK-MEL-5 melanoma. Conditions: 10 µM unless noted.
Assay [7] relates to UACC-62 melanoma. Particulars: 10 µM unless noted.
In assay [8] the test system is LOX IMVI melanoma. Particulars: 10 µM unless noted.
The test system of assay [9] is SK-MEL-28 melanoma. Conditions: 10 µM unless noted.
The subject of assay [10] is SK-MEL-2 melanoma. Particulars: 10 µM unless noted.
Assay [11] deals with EKVX NSCLC. Conditions: 10 µM.
Assay [12] has as its system SN12C renal. Particulars: 10 µM unless noted.
The subject of assay [13] is UO-31 renal. Conditions: 10 µM unless noted.
The subject of assay [14] is TK-10 renal. Particulars: 10 µM unless noted.
The test system of assay [15] is ACHN renal. Conditions: 10 µM unless noted.
In assay [16] the test system is CAKI-1 renal. Particulars: 10 µM unless noted.
Assay [17] deals with A498 renal. Conditions: 10 µM unless noted.
For assay [18], the system named is CCRF-CEM leukemia. Conditions: 10 µM.
The subject of assay [19] is MOLT-4 leukemia. Particulars: 10 µM unless noted.

Compounds without any hit were thinned out: in the full panel of roughly 83,000, 20% have a hit.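 Activity criterion: percent growth below 10, measured after cells in 96-well plates were exposed to a single compound concentration for 48 hours.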 Unmarked numbers belong to inactive results. Activity calls are given as the source filed them.

On to `O=C(/C=C/c1ccc(Br)cc1)c1ccccc1`, for which the growth is 69.8% in assay [1]; 101% in assay [2]; 86.9% in [3]; 69% in assay [4]; 82% in assay [5]; 95.3% in [6]. Moreover, the growth in [7] was 92.2%; in assay [8], 59.6%; in assay [9], 109%; in [10], 103%; in [11] it was 109%; in assay [12], 91.6%. For the same molecule, the growth in [13] was 80.3%; in assay [14], 64%; in [15], 100%; in assay [16], 101%; in assay [17] it was 77.4%; in assay [18], 81.6%. Besides, the growth in [19] was 92.3%.

For `CCN(CC)CCNc1ncnc2c1cnn2-c1ccc(Cl)cc1`, the growth in assay [1] is 7.44% (active); in [2] it was 74.4%; in assay [3] it was 91.2%; in [4], 75.5%; in assay [5], 82%; in [7] it was -50.5% (active). Further, the growth in assay [8] is 60%; in assay [9], -40.4% (active); in assay [11] it was 82.8%; in assay [12], 80.6%; in [14], 118%; in [15], 92.6%. Also, the figures for the growth in assay [16], in assay [18] and in assay [19] were 61.5%, 50.8% and 92.9%, respectively.

In the case of `O=C(Nc1ccc(-n2cc(-c3ccncc3)c(-c3ccc(Cl)c(O)c3)n2)cc1)Nc1ccc(Cl)c(C(F)(F)F)c1`, the growth in [1] was -92.4% (active); in assay [2], -11.6% (active); in [3], 27.4%; in [4] it was -31.4% (active); in assay [6], -89.4% (active); in assay [7], -25% (active). Also, the growth in [8] is 5.17% (active); in assay [9], -28.3% (active); in assay [11] it was 1.43% (active); in assay [12], 31.1%; in assay [13] it was -32.6% (active); in assay [14] it was -12.1% (active). Besides, the growth in assay [15] was 2.3% (active); in [16], -32.5% (active); in [17], 63.6%; in assay [19] it was -1.95% (active).

Consider `CC(O)CN(CCO)CCN(CCO)CC(C)O` (stereo not given), for which the growth is 100% in [1]; 98.7% in assay [2]; 105% in [3]; 106% in [4]; 106% in assay [5]; 106% in [6]. In addition, the growth is 101% in assay [7]; 98% in [8]; 106% in assay [9]; 114% in assay [10]; 104% in [12]; 99.6% in [13]. The growth is 103% in assay [14]; 102% in [15]; 95.1% in assay [16]; 112% in [17]; 100% in [19].

Take `N#CCc1ncc(-c2ccc(C(F)(F)F)cc2)c(NC2CCCCCC2)n1`: the growth in assay [1] is 14% [100 µM]; in assay [2], 52.5% [100 µM]; in assay [3] it was 45.2% [100 µM]; in assay [4], 22.4% [100 µM]; in [5], -3.13% [100 µM] (active); in assay [6] it was 22.9% [100 µM]. Moreover, the growth was 42.1% [100 µM] in assay [7]; 25% [100 µM] in [8]; 65.8% [100 µM] in assay [9]; -22.1% [100 µM] (active) in assay [10]; 30.4% [100 µM] in assay [12]; 29.8% [100 µM] in [13]. Also, the growth is 61.2% [100 µM] in assay [14], 18.4% [100 µM] in [15], 1.91% [100 µM] (active) in [17] and -4.66% [100 µM] (active) in [19].

Regarding `COC1=CC(c2ccc[nH]2)=N/C1=C\c1[nH]c(C)c(C(=O)CCCCC(=O)NC(C)(C)C)c1C`, the growth is 3.41% (active) in assay [1]; 41.5% in [2]; 70.1% in assay [3]; 22% in assay [4]; 50.8% in assay [6]; 69.1% in assay [7]. The growth was -34.4% (active) in assay [8]; 98% in assay [10]; 55.3% in assay [12]; 18% in assay [13]; -18.2% (active) in [14]; 71.8% in [15]. Also, the growth in assay [16] is 34.1%; in assay [18] it was 68.5%; in [19], 21.2%.

For the molecule `CCN(CC)CCOC(=O)c1cccnc1`, the growth in assay [1] is 107%; in assay [2], 79.6%; in assay [4], 97.7%; in [5], 99.7%; in [6], 98%; in assay [7], 103%. For the same molecule, the growth in [8] was 90.9%; in assay [9], 98.4%; in assay [10], 91.1%; in assay [12], 96.2%; in assay [13], 86.2%; in assay [15], 99.3%. Also, the growth in assay [16] is 99.6%; in assay [17] it was 62.5%.

On to `O=C1C(Cl)=C(Nc2ccc(Nc3ccccc3)c(NC3=C(Cl)C(=O)c4ccccc4C3=O)c2)C(=O)c2ccccc21`, for which the growth was 66.4% in assay [1]; 81.3% in [2]; 52.3% in assay [3]; 33.5% in assay [4]; 48% in [5]; 90.9% in [6]. Also, the growth in [7] is 39.4%; in [8] it was 63.3%; in [9], 113%; in assay [10], 106%; in assay [11], 65.8%; in [12], 85%. Further, the growth in assay [13] was 57.3%; in [14] it was 27.8%; in assay [16], 45.3%; in [17], 53%; in assay [18], 37.9%; in assay [19], 37.3%.
